This is an account of results in PubChem BioAssay (EPA / NIEHS).

Activity calls are given as the source filed them. How the source made its calls: active means hit-call score of the fitted dose curve at least 0.9, where 1 is the maximum; inactive means score below 0.9.

A short description of assay [1]: ATG_M_61_CIS: Attagene CIS-FACTORIAL HepG2 Assay for M61 Transcription Factor (Internal Marker) (AID 2282937). To be noted: HepG2 Attagene CIS-FACTORIAL M61 internal marker reporter; actives raise or lower the signal. An outline of the steps:
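Background-control endpoint: HepG2 cells with cis-regulated reporter constructs, 24 h exposure, reporter mRNA detected via fluorescent primer extension and capillary electrophoresis; values from bidirectional fitting with DMSO baseline.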

A short description of assay [2]: ATG_EGR_CIS: Attagene CIS-FACTORIAL HepG2 Assay for human Early Growth Response 1 (EGR1) (AID 2282938). To be noted: HepG2 Attagene CIS-FACTORIAL EGR reporter mRNA; actives raise or lower the signal. An outline of the steps:
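Endpoint derived by bidirectional fitting versus DMSO vehicle. Method: cis-promoter reporter units transfected into HepG2, 24 h dosing, RNA isolation, RT-PCR with 6-FAM primer extension and HpaI digestion, then capillary electrophoresis fluorescence detection.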

Assay [3] in a line: ATG_M_19_CIS: Attagene CIS-FACTORIAL HepG2 Assay for M19 Transcription Factor (Internal Marker) (AID 2282939). To be noted: HepG2 Attagene CIS-FACTORIAL M19 internal marker reporter; actives raise or lower the signal. The gist of the method: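 In this multiplexed cell assay, transiently transfected HepG2 reporter units report endogenous transcription-factor activity; after 24 hours of treatment, labelled reporter cDNA fragments are quantified by capillary electrophoresis and fitted bidirectionally against DMSO.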

Assay [4] in a line: ATG_Ets_CIS: Attagene CIS-FACTORIAL HepG2 Assay for human Erythroblast Transformation Specific (ETS) (AID 2282941). To be noted: HepG2 ETS cis-reporter transcription, actives raise or lower the signal. An outline of the steps:
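Bidirectional fit versus DMSO of reporter mRNA signal, detected by RT-PCR and capillary electrophoresis in HepG2 cells transiently transfected with cis-element reporters and dosed 24 h.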

In assay [5] the target is Hepatocyte nuclear factor 3-beta (Homo sapiens) (UniProt Q9Y261). Put plainly: ATG_FoxA2_CIS: Attagene CIS-FACTORIAL HepG2 Assay for human Forkhead box A2 (FOXA2) (AID 2282942). The following applies: HepG2 cis-reporter transcription factor activity, 24 h; actives raise or lower the signal. An outline of the steps:
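Measured: reporter mRNA induction or loss in HepG2 transiently carrying multiple cis-regulated reporter units, 24 h after dosing. Quantified by RT-PCR plus capillary electrophoresis, normalised to DMSO.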

A short description of assay [6]: ATG_FoxO_CIS: Attagene CIS-FACTORIAL HepG2 Assay for human Forkhead box O (FoxO) (AID 2282943). The following applies: HepG2 Attagene cis-reporter, FoxO element, mRNA; actives raise or lower the signal. An outline of the steps: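 HepG2 cells transiently transfected with cis-element-driven reporter units report endogenous FoxO activity. After 24 h chemical exposure, reporter mRNA quantified by RT-PCR, fluorescent labeling, HpaI digestion and capillary electrophoresis; bidirectional fit versus DMSO.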

A short description of assay [7]: ATG_GATA_CIS: Attagene CIS-FACTORIAL HepG2 Assay for human GATA Binding Protein (AID 2282944). To be noted: HepG2 GATA cis-element reporter, Attagene multiplex mRNA; actives raise or lower the signal. The gist of the method: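 Measures endogenous transcription factor-driven reporter mRNA in HepG2 cells transiently carrying cis-regulated constructs. 24 h dosing; RNA via oligo(dT) reverse transcription, PCR, HpaI digestion, capillary electrophoresis; fitted relative to DMSO.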

Assay [8] is described as follows: ATG_GLI_CIS: Attagene CIS-FACTORIAL HepG2 Assay for human Zinc Finger Protein GLI1 (AID 2282945). To be noted: HepG2, Attagene cis-factorial reporter mRNA, GLI element; actives raise or lower the signal. The gist of the method:
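Transiently transfected HepG2 cells report endogenous transcription factor activity via cis-element-driven reporter units. After 24 h compound exposure, reporter mRNA was measured by RT-PCR with capillary electrophoresis; bidirectional fitting against DMSO baseline.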

Assay [9] is described as follows: ATG_ISRE_CIS: Attagene CIS-FACTORIAL HepG2 Assay for human Interferon Regulatory Factor 1 (IRF1) binding to an Interferon-Stimulated Response Element (ISRE) (AID 2282948). To be noted: HepG2 ISRE cis-reporter (Attagene), mRNA transcription readout; actives raise or lower the signal. The gist of the method:
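Uses HepG2 liver cells transfected with cis-regulated reporters and measures mRNA 24 h post-dosing through RT-PCR, primer-extension labelling and capillary electrophoresis, with DMSO as negative control.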

The nature of assay [10]: ATG_M_32_CIS: Attagene CIS-FACTORIAL HepG2 Assay for M32 Transcription Factor (Internal Marker) (AID 2282949).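 Further: background control marker of the multiplexed CIS panel rather than a real target.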 The following applies: HepG2 Attagene cis-factorial M32 reporter, mRNA; actives raise or lower the signal. An outline of the steps: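 HepG2 transfectants (cis-regulated reporter transcription units) dosed 24 h. Reporter mRNA by RT-PCR plus CE, analysed as gain or loss relative to DMSO.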

Assay [11] is described as follows: ATG_M_06_CIS: Attagene CIS-FACTORIAL HepG2 Assay for M06 Transcription Factor (Internal Marker) (AID 2282950). To be noted: HepG2 Attagene CIS-FACTORIAL M06 internal marker reporter; actives raise or lower the signal. The gist of the method: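 One of many multiplexed endpoints: HepG2 reporter mRNA after 24 h dosing, detected by RT-PCR and capillary electrophoresis fluorescence; gain or loss of signal analysed against DMSO.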

In assay [12] the target is Hypoxia-inducible factor 1-alpha (Homo sapiens) (UniProt Q16665). Put plainly: ATG_HIF1a_CIS: Attagene CIS-FACTORIAL HepG2 Assay for human Hypoxia Inducible Factor 1 (HIF1A) (AID 2282951). The following applies: HepG2 Attagene cis-factorial HIF1a reporter transcription; actives raise or lower the signal. An outline of the steps:
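Dosed 24 h, transfected HepG2 cells yielded total RNA whose reporter transcripts were RT-PCR-amplified and sized by capillary electrophoresis using fluorescent labelling; DMSO defined baseline, with gain and loss of signal both fitted.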

Assay [13] concerns the target Hepatocyte nuclear factor 6 (Homo sapiens) (UniProt Q9UBC0). Kind of assay: ATG_HNF6_CIS: Attagene CIS-FACTORIAL HepG2 Assay for human Hepatocyte Nuclear Factor 6 (HNF6) (AID 2282952). To be noted: HepG2 Attagene cis-factorial HNF6 reporter transcription; actives raise or lower the signal. An outline of the steps:
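First, HepG2 cells were transfected with the multiplexed cis reporter library and dosed with chemical for 24 h. Next, RNA was reverse-transcribed, PCR-amplified and fluorescently labelled. Finally, HpaI-digested fragments were read by capillary electrophoresis.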

Assay [14] deals with Heat shock factor protein 1 (Homo sapiens) (UniProt Q00613). Put plainly: ATG_HSE_CIS: Attagene CIS-FACTORIAL HepG2 Assay for human Heat Shock Transcription Factor 1 (HSE) (AID 2282953). To be noted: HepG2 HSE cis-reporter, Attagene RNA transcription; actives raise or lower the signal. The gist of the method:
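Using HepG2 with transfected cis-driven reporter constructs, compound effects on endogenous factor activity are scored as reporter mRNA change at 24 h. Detection: RT-PCR, HpaI digestion, capillary electrophoresis; bidirectional fitting to DMSO.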

Assay [15] can be described thus: ATG_MRE_CIS: Attagene CIS-FACTORIAL HepG2 Assay for human Metal Responsive Element (MRE) (AID 2282954). The following applies: HepG2 MRE cis-reporter transcription, Attagene multiplex; actives raise or lower the signal. The gist of the method: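 Measured here is mRNA induction from an MRE cis-element reporter in HepG2 after 24 h, quantified by fluorescence of labelled RT-PCR products on capillary electrophoresis; gain- and loss-of-signal fits use DMSO as baseline.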

Assay [16] can be described thus: ATG_ERE_CIS: Attagene CIS-FACTORIAL HepG2 Assay for Estrogen Response Element (ERE) (AID 2282940). To be noted: HepG2 ERE cis-reporter, Attagene RNA transcript; actives raise or lower the signal. The gist of the method: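 Measuring endogenous transcription factor output, the assay doses transfected HepG2 cells for 24 hours and quantifies reporter transcripts by fluorescent RT-PCR and capillary electrophoresis, with DMSO as baseline.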

Assay [17] addresses Bile acid receptor (Homo sapiens) (UniProt Q96RI1). Kind of assay: ATG_IR1_CIS: Attagene CIS-FACTORIAL HepG2 Assay for human Nuclear Receptor Subfamily 1 Group H Member 4 (NR1H4), IR1 submotif (AID 2282946). To be noted: IR1 reporter transcription, actives raise or lower the signal. The gist of the method:
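Fluorescence of capillary-separated, HpaI-digested RT-PCR reporter products gave IR1-element mRNA induction in HepG2 cells 24 h after dosing. Endogenous transcription factors drove the cis-regulated reporters; activity was fitted bidirectionally against DMSO.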

Assay [18] in a line: ATG_GRE_CIS: Attagene CIS-FACTORIAL HepG2 Assay for human Glucocorticoid Response Elements (GRE) (AID 2282947). To be noted: HepG2 GRE cis-reporter, Attagene multiplex mRNA; actives raise or lower the signal. An outline of the steps:
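Fluorescence intensity of reporter-specific cDNA fragments, separated by capillary electrophoresis, provides the signal. Constructs carry cis-regulating promoters in transiently transfected HepG2 liver cells; 24 h incubation; fitting is bidirectional against DMSO.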

The nature of assay [19]: ATG_PBREM_CIS: Attagene CIS-FACTORIAL HepG2 Assay for human Phenobarbital-responsive Enhancer Module (PBREM) (AID 2282955). The following applies: HepG2 PBREM cis-reporter, Attagene multiplexed transcription; actives raise or lower the signal. An outline of the steps: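 Transfected liver-derived HepG2 cells exposed 24 h; PBREM reporter transcript quantified via RT-PCR and capillary electrophoresis, with activity in either direction referenced to DMSO.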

Heat shock factor protein 1 (Homo sapiens), sequence (Q00613 whole entry, looked up): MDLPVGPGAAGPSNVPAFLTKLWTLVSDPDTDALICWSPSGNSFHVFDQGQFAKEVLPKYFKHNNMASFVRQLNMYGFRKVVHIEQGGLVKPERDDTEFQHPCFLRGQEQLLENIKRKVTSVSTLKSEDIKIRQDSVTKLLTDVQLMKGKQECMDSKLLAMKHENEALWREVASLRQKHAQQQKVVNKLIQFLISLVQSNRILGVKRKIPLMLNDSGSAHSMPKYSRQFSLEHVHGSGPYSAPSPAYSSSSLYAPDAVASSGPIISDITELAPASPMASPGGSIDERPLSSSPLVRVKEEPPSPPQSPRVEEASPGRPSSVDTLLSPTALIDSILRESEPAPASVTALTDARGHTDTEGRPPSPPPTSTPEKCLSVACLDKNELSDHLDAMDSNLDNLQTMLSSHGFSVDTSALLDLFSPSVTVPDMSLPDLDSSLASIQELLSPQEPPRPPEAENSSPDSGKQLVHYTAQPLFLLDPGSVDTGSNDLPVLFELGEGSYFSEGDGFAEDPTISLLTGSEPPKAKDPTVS
Hypoxia-inducible factor 1-alpha (Homo sapiens), sequence (Q16665 whole entry, looked up): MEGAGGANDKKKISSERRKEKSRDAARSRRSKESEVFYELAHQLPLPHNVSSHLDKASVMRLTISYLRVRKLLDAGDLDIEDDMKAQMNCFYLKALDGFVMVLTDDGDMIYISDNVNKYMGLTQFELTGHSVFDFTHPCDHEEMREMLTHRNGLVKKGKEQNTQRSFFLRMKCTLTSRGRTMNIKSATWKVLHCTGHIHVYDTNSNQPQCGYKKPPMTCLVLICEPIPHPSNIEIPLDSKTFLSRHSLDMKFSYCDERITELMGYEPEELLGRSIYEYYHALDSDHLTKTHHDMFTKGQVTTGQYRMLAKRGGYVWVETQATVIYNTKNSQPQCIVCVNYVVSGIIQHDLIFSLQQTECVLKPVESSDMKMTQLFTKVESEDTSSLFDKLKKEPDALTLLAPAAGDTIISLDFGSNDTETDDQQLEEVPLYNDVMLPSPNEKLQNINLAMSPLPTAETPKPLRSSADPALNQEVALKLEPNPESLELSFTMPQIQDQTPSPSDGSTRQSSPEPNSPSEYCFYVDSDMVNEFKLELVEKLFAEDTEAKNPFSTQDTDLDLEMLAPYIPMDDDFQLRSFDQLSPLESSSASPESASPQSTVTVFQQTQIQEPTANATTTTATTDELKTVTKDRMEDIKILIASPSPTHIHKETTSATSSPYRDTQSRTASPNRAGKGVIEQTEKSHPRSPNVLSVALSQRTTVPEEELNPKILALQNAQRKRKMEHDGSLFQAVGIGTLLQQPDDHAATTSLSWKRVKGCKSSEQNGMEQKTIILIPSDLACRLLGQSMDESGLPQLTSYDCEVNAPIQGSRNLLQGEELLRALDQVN
Bile acid receptor (Homo sapiens), sequence (Q96RI1 whole entry, looked up): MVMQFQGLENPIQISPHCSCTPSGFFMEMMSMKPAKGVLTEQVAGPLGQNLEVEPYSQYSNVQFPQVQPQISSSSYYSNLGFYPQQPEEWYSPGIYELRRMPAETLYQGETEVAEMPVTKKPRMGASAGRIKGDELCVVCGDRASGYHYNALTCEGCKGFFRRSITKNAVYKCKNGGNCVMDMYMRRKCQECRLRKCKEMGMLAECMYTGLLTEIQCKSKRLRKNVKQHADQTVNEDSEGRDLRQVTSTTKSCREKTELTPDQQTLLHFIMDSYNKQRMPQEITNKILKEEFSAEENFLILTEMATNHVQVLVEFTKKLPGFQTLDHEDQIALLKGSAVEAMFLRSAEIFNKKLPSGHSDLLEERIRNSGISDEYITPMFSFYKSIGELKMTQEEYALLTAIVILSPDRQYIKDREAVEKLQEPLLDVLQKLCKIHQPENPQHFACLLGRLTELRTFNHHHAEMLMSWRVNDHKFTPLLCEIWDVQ
Hepatocyte nuclear factor 6 (Homo sapiens), sequence (Q9UBC0 whole entry, looked up, the tested form may be a part): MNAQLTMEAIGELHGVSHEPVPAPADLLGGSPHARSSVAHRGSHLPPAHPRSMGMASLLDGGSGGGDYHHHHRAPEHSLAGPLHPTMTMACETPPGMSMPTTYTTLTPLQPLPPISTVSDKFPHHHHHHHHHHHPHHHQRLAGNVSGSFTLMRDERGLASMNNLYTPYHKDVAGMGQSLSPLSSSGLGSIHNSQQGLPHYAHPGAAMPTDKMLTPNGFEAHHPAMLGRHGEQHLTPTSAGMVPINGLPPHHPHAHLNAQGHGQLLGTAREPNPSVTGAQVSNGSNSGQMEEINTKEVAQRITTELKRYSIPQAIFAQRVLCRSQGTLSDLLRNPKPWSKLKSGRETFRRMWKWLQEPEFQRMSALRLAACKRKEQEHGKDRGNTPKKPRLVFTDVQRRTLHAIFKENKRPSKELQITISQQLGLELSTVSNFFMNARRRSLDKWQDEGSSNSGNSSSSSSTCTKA
Hepatocyte nuclear factor 3-beta (Homo sapiens), sequence (Q9Y261 whole entry, looked up): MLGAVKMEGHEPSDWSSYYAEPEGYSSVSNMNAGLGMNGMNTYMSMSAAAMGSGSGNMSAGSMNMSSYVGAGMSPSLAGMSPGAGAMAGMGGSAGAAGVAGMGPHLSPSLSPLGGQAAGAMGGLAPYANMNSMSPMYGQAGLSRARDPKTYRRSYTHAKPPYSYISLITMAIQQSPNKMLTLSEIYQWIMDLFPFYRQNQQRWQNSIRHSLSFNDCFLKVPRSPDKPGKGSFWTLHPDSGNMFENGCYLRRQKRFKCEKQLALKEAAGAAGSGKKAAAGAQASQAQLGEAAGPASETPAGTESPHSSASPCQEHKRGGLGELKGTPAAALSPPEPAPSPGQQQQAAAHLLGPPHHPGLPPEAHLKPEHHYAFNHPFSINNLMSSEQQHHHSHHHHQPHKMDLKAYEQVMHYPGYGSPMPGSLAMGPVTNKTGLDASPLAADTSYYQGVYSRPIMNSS

With `CC(=O)OCc1ccco1`, the compound was called inactive in assay [1], in [2], in assay [3], in assay [4], in assay [5] and in assay [6]. Besides, the compound was called inactive in assay [7], in assay [8], in assay [9], in assay [10], in [11] and in [12]. The outcome in [13], in assay [14] and in [15] was inactive.

By AC50 is commonly meant the midpoint of the concentration-response curve, whichever way the signal moves. Turning to `CC(=O)[C@@]1(O)CC[C@H]2[C@@H]3C[C@H](C)C4=CC(=O)C=C[C@]4(C)[C@@]3(F)[C@@H](O)C[C@@]21C`, the outcome in [1], in [2], in assay [3], in assay [16], in assay [4] and in assay [5] was inactive. The compound was called inactive in assay [6], in [7], in [8], in assay [17], in assay [9] and in assay [11]. Also, the result in [12], in assay [13], in [14], in assay [15] and in [19] was inactive. Moreover, in assay [18], the AC50 was 0.0821 µM (active).

Turning to `O=C(Nc1cccc(C(F)(F)F)c1)c1cc(Br)cc(Br)c1O`, the AC50 in assay [2] was 25.5 µM (active); in assay [8], 83 µM (active); in assay [17], 66.7 µM (active); in assay [9], 100 µM (active); in [12], 19.9 µM (active); in assay [14], 46.2 µM (active). The AC50 in assay [15] is 85.8 µM (active); in assay [19] it was 1.89 µM (active). The result in assay [3], in [16], in assay [4], in assay [5], in [6] and in [7] was inactive. Also, the result in assay [18], in assay [10], in assay [11] and in [13] was inactive.

Regarding `OCCc1ccncc1`, the outcome in assay [1], in [2], in assay [3], in assay [16], in [4] and in assay [5] was inactive. Further, the compound was classed as inactive in [6], in assay [7], in assay [8], in assay [17], in assay [18] and in [9]. Moreover, the outcome in assay [11], in [12], in assay [13], in assay [14] and in [15] was inactive.

`CC(C)=CC1CC(C)CCO1` (centres undefined): the compound was classed as inactive in assay [1], in assay [2], in [3], in assay [16], in assay [4] and in assay [5]. In addition, the compound was classed as inactive in [6], in [7], in assay [8], in assay [18], in assay [9] and in assay [10]. The call in assay [11], in [12], in assay [14] and in assay [15] was inactive.
